# Inconclusive results are not listed. Calls of active or inactive are those of the source. Calls follow the shape of the dose curve; as a rule, active = well fitted curve in the direction sought with a large enough effect; inconclusive = small, poorly fitted or top-dose-only effect, or effect the other way, or another doubt; inactive = no such curve, though single readings can be large or run the other way.
# Experiment: Secondary Assay for lipid storage modulators: Hela cell LDSA assay for probe SAR
# Settings: HeLa lipid droplet accumulation, BODIPY 493/503 cytometry, oleate-fed
# From the text: NIH Molecular Libraries Probe Production Centers Network [MLPCN] NIH Chemical Genomics Center [NCGC] MLPCN Grant: 1 R03 MH085686-01 Assay Submitter (PI): Beller, Mathias; Max-Planck-Institut fur Biophysikalische Chemie NCGC Assay Overview: Storing lipids as a reservoir for energy or the anabolism of elementary metabolites is a common feature of probably all cells and is conserved from bacteria to humans. The universal cellular lipid storage organelle is the so-called lipid storage droplet (LD). Although ubiquitous, LDs share a simple structure composed of a hydrophobic core that harbors the storage lipids, which is shielded by a droplet-specific phospholipid monolayer to which proteins are attached. The current model of LD biogenesis involves an incorporation of the lipid core into the membrane leaflets of the endoplasmic reticulum (ER) followed by a subsequent budding-like maturation of a LD, which ultimately pinches off. […]
# NCGC Assay Protocol Summary: The assay was performed with Hela cells, using an oleic acid feeding protocol similar to the S3 assay. […] Fluorescence was detected by excitation of the fluorophores with a 488-nm laser on an Acumen Explorer (TTP Lab Tech). […] Cells were detected using channel 3 (575-640 nm) with 5-um width and 100-um depth filters. The ratio of the number of objects in PMT channel 2 over the number of objects in PMT channel 3 was also calculated. […]
smiles,measurement,value
CCC/C=C/C/C=C/C=C/C=N/NN=O,Potency,11.2 nM (active)

# From PubChem BioAssay AID488900 (National Center for Advancing Translational Sciences (NCATS), 2010)
